Assay results as given in PubChem BioAssay (NCI).
About 83,000 compounds went through this panel and 20% of them were active in at least one assay; those are over-represented in the sample as a whole.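 For each line, cells grew in 96-well plates with the test compound present at a single concentration for 48 hours.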 Unmarked numbers belong to inactive results. Active and inactive are the calls of the source. The calls were made as follows: active = growth percent below 10; inactive = the rest.

Legend:
Assay in all cases: NCI-60 one-dose screen, 48 h (100 = growth as untreated, 0 = no growth, -100 = all killed)
[1] = tested on: T-47D breast; details: 10 µM
[2] = tested on: BT-549 breast; details: 10 µM
[3] = tested on: MDA-MB-435 melanoma; details: 10 µM
[4] = tested on: SW-620 colon; details: 10 µM
[5] = tested on: MCF7 breast; details: 10 µM unless noted
[6] = tested on: HCT-116 colon; details: 10 µM
[7] = tested on: HCC-2998 colon; details: 10 µM
[8] = tested on: KM12 colon; details: 10 µM

| Compound | growth [1] | growth [2] | growth [3] | growth [4] [%] | growth [5] | growth [6] | growth [7] | growth [8] |
| --- | --- | --- | --- | --- | --- | --- | --- | --- |
| CCOC(=O)/C(=C/c1ccc(OC)cc1)N(CC)CC | 92.6% | 108% | 110% | 103 | 103% | 101% | 111% | 104% |
| O=c1[nH]cc(Cl)cc1O | 70.5% | 90.6% | 76.4% | 98.6 | 91.2% | 94.3% | 96.9% | 57.7% |
| CCOc1ccc2[nH]c(=S)sc2c1 | 94.5% | 107% | 99.3% | 102 | 102% | 105% | 97.9% | 116% |
| CCOC(=O)CCCC(=O)OCC | 96.4% | 104% | 106% | 102 | 97.9% | 97.9% | 105% | 99.6% |
| O=C(Nc1cc(-c2ccccc2)[nH]n1)c1ccc(Cl)cc1 | 74.1% | 83.5% | 86.4% | 86.1 | 87.6% | 72.3% | 100% | 48.6% |
| C[N+](C)=c1ccc2nc3c(cc(Nc4ccccc4)c4ccccc43)oc-2c1 | 31.8% | 41.7% | 53.5% | 56 | 32.5% | 47.1% | 75.6% | 62.5% |
| O=C(c1ccc(Cl)cc1)c1ccccc1Cl | 74.7% | 91.7% | 106% | 121 | 95.7% | 87.9% | 92.6% | 119% |
| NC(=O)c1ccc(N=C(N)N=C(N)N)cc1 | 95.7% | 108% | 85% | 104 | 92.7% | 105% | 97.7% | 99.3% |
| CC(C)=NNc1ccc([N+](=O)[O-])cc1[N+](=O)[O-] | 64.9% | 90.9% | 84.2% | 85.7 | 93.7% | 82.5% | 87% | 86.4% |
| O=C(O)c1ccc(S(=O)(=O)O)cc1 | 106% | 121% | 114% | 104 | 96.2% | 108% | 105% | 109% |
| COc1cc2nn(-c3ccccc3N)nc2cc1OC | 93.6% | 81.3% | 96.8% | 105 | 90.7% | 103% | 95.8% | 103% |
| O=[N+]([O-])c1ccc(CO)cc1 | 88.3% | 105% | 90.3% | 102 | 91.1% | 101% | 96.1% | 105% |
| CCCC1(c2ccccc2)NC(=O)NC1=O (stereo unspecified) | 106% | 106% | 113% | 111 | 98.6% | 99.3% | 100% | 110% |
| CC1CC(O)CC(C)(C)C1 (stereo unspecified) | 104% | 102% | 101% | 110 | 101% | 99.8% | 109% | 90.3% |
| c1ccc(Cc2ccccc2)cc1 | 93.4% | 123% | 112% | 106 | 113% | 114% | 106% | 98.9% |
| C/C(=C\c1ccc([N+](=O)[O-])cc1)C(=O)O | 98.8% | 94.2% | 102% | 102 | 95.7% | 97.3% | 101% | 103% |
| CC12CC3CC1C(C(=O)O2)C3C(=O)O (stereo unspecified) | 108% | 122% | 109% | 102 | 108% | 118% | 95.8% | 101% |
| CC(C)=NNC(N)=S | 44.1% | 88.3% | 80.2% | 68.7 | 7% (active) | 21.4% | 105% | 94.9% |
| O=C(O)COCC(=O)O | 129% | 122% | 109% | 102 | 100% | 108% | 114% | 96.4% |

| Compound | growth [1] | growth [2] | growth [3] | growth [4] [%] | growth [5] | growth [6] | growth [7] | growth [8] |
| --- | --- | --- | --- | --- | --- | --- | --- | --- |
| CC(C)=C(NC(=O)c1ccccc1)C(=O)O | 116% | 110% | 110% | 102 | 112% | 117% | 101% | 99.6% |
| CC(=O)N(C)c1ccc([N+](=O)[O-])cc1 | 94.7% | 97.4% | 113% | 107 | 95.6% | 102% | 94.8% | 114% |
| O=C(O)c1cccc([N+](=O)[O-])c1 | 109% | 108% | 111% | 111 | 99.2% | 102% | 102% | 105% |
| OCc1ccc(-c2ccc(-c3ccc(CO)s3)o2)s1 | -15.5% (active) | 58.4% | 38% | 10.9 | 9.78% (active) | 5.2% (active) | -14.5% (active) | 81.5% |
| CC(=O)c1c[nH]c2ccccc12 | 97.6% | 104% | 97.5% | 105 | 100% | 97.8% | 108% | 120% |
| C#CC(C(C)C)N(CCO)CCCC (stereo unspecified) | 100% | 112% | 98.6% | 107 | 93.9% | 104% | 111% | 109% |
| Cc1cc(Cc2cc(C)c(N)cc2N)c(N)cc1N | 83.5% | 98.3% | 106% | 90.8 | 88.6% | 94.8% | 108% | 99.5% |
| NCCCN | 98.6% | 106% | 109% | 104 | 96.7% | 109% | 112% | 107% |
| COc1cc(C2c3cc4c(cc3C3OC(=O)C2C3CO)OCO4)cc(OC)c1OC (stereo unspecified) | 70.6% | -24.4% (active) | -45% (active) | 23.1 | 17% | 7.29% (active) | 19% | 1.84% (active) |
| Cc1c(O)cnc2nn(-c3ccccc3)c(=N)n12 | 100% | 108% | 107% | 102 | 97.5% | 101% | 98.4% | 95.8% |
| N=c1c(C(=O)OCc2ccccc2)ncc(CCl)n1O | 93.9% | 80.6% | 96.1% | 86.9 | 91.9% | 78.3% | 104% | 102% |
| NC(=S)N/N=C/c1ccc(N)cc1 | 93.9% | 96.3% | 105% | 104 | 94.8% | 94.1% | 104% | 103% |
| COc1ccc(C2(O)CCCCC2)cc1 | 98.2% | 112% | 107% | 102 | 102% | 99.1% | 104% | 107% |
| CC1=C(/C=C/C(C)=C/C=C/C(C)=C/CO)C(C)(C)CCC1 | 96.6% | 108% | 107% | 109 | 125% | 107% | 108% | 109% |
| CCCCNC1(C#N)CCN(Cc2ccccc2)CC1 | 17.8% | 107% | 97.5% | 102 | 102% | 98% | 86.9% | 144% |
| S=C1CCCCCN1 | 100% | 103% | 104% | 107 | 99.4% | 102% | 112% | 105% |
| CCCOC(=O)C(O)c1ccccc1 (stereo unspecified) | 104% | 103% | 111% | 102 | 98.3% | 97.8% | 110% | 101% |
| O=[N+]([O-])c1ccc(O)c(S(=O)(=O)O)c1 | 96.5% | 128% | 109% | 104 | 102% | 101% | 112% | 111% |
